Compound activity as filed in PubChem.
FBW7 act = human FBW7 E3 ligase activation, primary screen; AlphaScreen FBW7–phospho-cyclin E peptide binding, activator screen; normalized activity (activation), % at 26.1 µM; actives 0.13% (n = 650,000); in the data active = normalized activity above about 1.9%;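 note: purified mutant Fbw7 with reduced substrate affinity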
GPR151 activ = activators of human GPR151. Q8TDV0. actives 1% (n = 650,000). PathHunter beta-arrestin GPR151 cells, luminescence. AID 1508602. activation, % at 11.2 µM; in the data active = activation above about 4.9%;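 note: 0% = median of compound wells and 100% = cells with positive control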
TEAD-YAP block = TEAD-YAP interaction inhibition; inhibition, % at 9.12 µM; HEK-TIYL cells, TEAD-Gal4/YAP UAS-luciferase luminescence; actives 1.4% (n = 640,000); in the data active = inhibition above about 32%;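 note: 0% = median of test compound wells and 100% = reference inhibitor wells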
MITF inh = inhibitors of human MITF | O75030 | AlphaScreen MITF homodimerization, bead proximity signal | inhibition, % at 2.6 µM | actives 0.91% (n = 650,000) | AID 1259374; in the data active = inhibition above about 50%;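 note: 0% = vehicle wells with protein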
Target sequence (O75030 whole entry, looked up): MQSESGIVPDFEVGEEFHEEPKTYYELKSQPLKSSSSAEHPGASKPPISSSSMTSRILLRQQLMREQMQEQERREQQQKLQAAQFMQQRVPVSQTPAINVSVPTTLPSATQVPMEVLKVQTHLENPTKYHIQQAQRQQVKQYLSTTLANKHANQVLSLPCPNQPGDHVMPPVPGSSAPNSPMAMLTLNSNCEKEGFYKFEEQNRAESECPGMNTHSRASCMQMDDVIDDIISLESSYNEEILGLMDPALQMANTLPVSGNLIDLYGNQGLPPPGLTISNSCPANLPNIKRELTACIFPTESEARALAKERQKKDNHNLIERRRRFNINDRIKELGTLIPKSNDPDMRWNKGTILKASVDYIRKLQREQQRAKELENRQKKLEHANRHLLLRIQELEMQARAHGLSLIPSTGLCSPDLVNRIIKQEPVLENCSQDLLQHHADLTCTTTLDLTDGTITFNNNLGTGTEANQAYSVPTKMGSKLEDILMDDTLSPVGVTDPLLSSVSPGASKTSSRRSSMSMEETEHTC
MITF confirm = confirmation of human MITF inhibitors | shares compounds with MITF inh | AlphaScreen MITF homodimerization, biotin/His-MITF beads | inhibition, % at 2.6 µM | actives 16% (n = 4,700);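 active = inhibition above a cutoff derived from the DMSO control wells, cut at about 28% in these data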;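 note: 0% = MITF dimer wells with DMSO only; inhibitors lower the bead chemiluminescence by keeping MITF from dimerizing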
AS interf DR = optically interferes with AlphaScreen signal in dose response; actives 6% (n = 480); IC50, µM; AID 1259373; shares compounds with MITF inh; AlphaScreen optical interference counterscreen, cell-free; call rule not given here
AS interf ctr = counter-screen: compounds optically interfering with AlphaScreen; shares compounds with MITF inh; LysRS AlphaScreen counterscreen, signal interference, triplicate; inhibition, % at 2.6 µM; actives 7.6% (n = 4,700); AID 1259376;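 active = inhibition above a cutoff derived from the DMSO control wells, cut at about 30% in these data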
* hit, by the source's call; . = no result given; ! = not active in a repeat. Compounds with a hit are over-represented: about 3.5% of the library has one in this group of screens.

SMILES	FBW7 act	GPR151 activ	TEAD-YAP block	MITF inh	MITF confirm	AS interf ctr	others
O=c1[nH]c2ccccc2n1CN1CCc2ccccc2C1	0	1	-1	51*	11	13
O=C(Cc1ccccc1)NNC(=O)CN1C(=O)c2ccccc2C1=O	0	-1	-2	15	.	.
COC(=O)c1cc(NC(=O)c2ccccc2SC)ccc1Cl	0	1	-8	-13	.	.
COc1cc(CN2CCN(Cc3ccccc3Cl)CC2)cc(OC)c1	0	1	2	69*	5	-2
COc1ccccc1OCCN1CCN(C)CC1	0	1	-6	73*	5	9
CCC1=NN2C(=N)/C(=C/c3ccc(OCCOc4ccc(C)cc4C)cc3)C(=O)N=C2S1	0	0	-17	14	.	.
CC(=O)Nc1ccc(NC(=O)C(C)Oc2ccccc2C)cc1 (stereo unspecified)	1	-1	-10	-12	.	.
CCOC(=O)C1=C(C)Nc2nc3ccccc3n2C1c1ccc(Br)cc1 (stereo unspecified)	0	-1	-2	-5	.	.
CSc1ccc(CN2CCN(Cc3cccnc3)CC2)cc1	1	0	3	86*	16	17
Cc1cc(OCC(=O)Nc2ccc(F)cc2)ccc1[N+](=O)[O-]	0	-1	-12	1	.	.
Cn1c(Nc2nc(NCCO)c3[nH]cnc3n2)nc2ccccc21	0	3	8	9	.	.
COc1ccc(CCNC(=O)c2ccc3c(c2)ncn3-c2ccc(C)cc2C)cc1OC	0	0	15	11	.	.
CN(C)c1ccc(NC(=S)Nc2ccccn2)cc1	0	4	-48	71*	9	27
O=C1NC(=O)C(CCCc2ccccc2)(C2CCN(C(=O)Cc3cccc(F)c3)CC2)N1 (stereo unspecified)	0	-1	0	51*	4	-2
O=C(/C=C/c1ccco1)NCCCCNC(=O)/C=C/c1ccco1	0	0	-29	57*	71*	8	AS interf DR=>6.5
COc1ccc(CN(C)CCN(C)C)cc1C	0	-1	0	58*	3	16
O=C(NC(c1ccc(Cl)cc1)c1nc2ccc(-c3cn[nH]c3)cc2c(=O)[nH]1)C1CCNC1 (stereo unspecified)	0	0	-17	17	.	.
CC(C)c1cccc(OCCCN2CCOCC2)c1	0	3	-1	56*	14	15
Clc1ccc(Nc2nc3nonc3nc2Nc2ccc(Br)cc2)cc1Cl	0	1	-2	-17	.	.
O=C(c1ccc(F)cc1)N1CCN(Cc2ccccc2Br)CC1	0	1	7	50	.	.
CCOc1ccc2nc(N=C(NC(=O)c3ccccc3)NC(=O)c3ccccc3)nc(C)c2c1	0	0	-10	71*	-2	11
CN(C)CCn1nnnc1SCC1=C(C(=O)O)N2C(=O)[C@@H](NC(=O)Cc3csc(N)n3)[C@H]2SC1	0	-2	3	68*!	87*	25	AS interf DR=4.9*
CN(CCOC(=O)/C=C/c1ccco1)Cc1ccccc1	0	-2	2	68*	62*	9
Oc1[nH]c2ccccc2c1/C=N/N1CCOCC1	0	2	13	12	.	.
COC(=O)c1ccc(-c2ccc(/C=C3\C(=O)N(CCO)C(=O)C(C#N)=C3C)o2)cc1	0	0	-11	23	.	.
SMILES	FBW7 act	GPR151 activ	TEAD-YAP block	MITF inh	MITF confirm	AS interf ctr	others
O=C(C(=O)N1CCCC(CO)(Cc2ccccc2)C1)c1ccccc1 (stereo unspecified)	0	-1	-13	-8	.	.
CC(C)c1ccc(NC(=O)CNCC(c2ccccc2)N(C)C)cc1 (stereo unspecified)	0	-1	2	65*	0	-1
Clc1ccccc1CN1CCN(CC2CC3C=CC2C3)CC1 (stereo unspecified)	0	0	5	74*	-5	2
CN(Cc1ccccc1)c1ncnc(N)c1[N+](=O)[O-]	0	-1	0	4	.	.
Cc1ccc(C(=O)Nc2cc3cc(Br)ccc3oc2=O)cc1C	0	-1	-10	-2	.	.
Cc1nc2ccccn2c1-c1ccnn1S(=O)(=O)c1ccc(F)cc1	0	-1	-3	73*	-2	2
Cc1ccccc1C(OCC(O)CNCc1ccccn1)c1ccccc1 (stereo unspecified)	-1	2	-7	51*	13	33*
CC(=O)NC1=NC(=O)/C(=C\c2ccc(Br)o2)S1	0	0	-8	77*	67*	12	AS interf DR=>6.5
CC(=O)Nc1ccc(Nc2ncnc3nc(-c4ccc(N5CCOCC5)nc4)[nH]c23)cc1	0	-1	28	0	.	.
Cc1c(C(=O)NC2CCCCC2)sc2ncnc(N3CCOCC3)c12	0	0	-1	-4	.	.
C[n+]1ccccc1/C=C\c1ccccc1O	0	0	3	3	.	.
Cc1ccc(C2CC(=O)n3c(nc4ccccc43)N2)cc1 (stereo unspecified)	0	1	-7	12	.	.
COc1ccc(C(=O)N2CCN(Cc3cccnc3)CC2)cc1OC	0	-1	7	78*	17	8
COCCN(C)Cc1c(C(=O)N2CCN(C3CCCCC3)CC2)nc2ccccn12	0	1	-2	10	.	.
N#C/C(=C\c1nn(-c2ccccc2)c(N)c1C#N)c1ccco1	0	0	-57	59*	83*	-6	AS interf DR=>6.5
COc1ccc2c(c1)C(C)=CC(C)(C)N2C(N)=S	-2	1	1	72*	65*	54*
CN1CCCN(Cc2ccc([N+](=O)[O-])s2)CC1	0	0	0	52*	4	6
COC(=O)CSC/C(C)=N\Nc1ccc([N+](=O)[O-])cc1[N+](=O)[O-]	0	0	-3	-1	.	.
COc1cc(CN2CCN(Cc3cccnc3)CC2)cc(OC)c1O	0	-2	1	66*	4	7
COc1cc(OC)c(OC)cc1CN1CCN(Cc2ccco2)CC1	0	0	7	81*	15	21
COCCn1c(SCC(=O)Nc2nc(C)c(C)s2)nnc1-c1ccoc1C	0	0	4	22	.	.
CN1CCN(c2cc(-c3ccc(F)cc3)nc(-c3ccncc3)n2)CC1	0	-1	-3	18	.	.
CC1Cc2ccccc2N1C(=O)CNCC(c1ccccc1)N(C)C (stereo unspecified)	-1	0	-3	67*	16	25
Cc1ccc(OCC(=O)NNC(=O)COc2ccc(Br)cc2C)c(C)c1	0	0	-9	13	.	.
CC1CCCCC1Nc1ncnc2sccc12 (stereo unspecified)	0	3	7	64*	2	2
CN(Cc1ccco1)S(=O)(=O)c1ccc2[nH]cc(C(=O)O)c(=O)c2c1	0	1	-1	54*	30*	5	AS interf DR=>6.5
CCN1CCN(C2CCN(Cc3cc(OC)c(OC)c(OC)c3)CC2)CC1	0	-1	-3	49	.	.
